Experimental data published in PubChem BioAssay AID686979 (National Center for Advancing Translational Sciences (NCATS), 2013).
The campaign covered roughly 420,000 compounds. About 50,000 (12%) were called active. Roughly 26% stayed inconclusive and do not appear here. The call rests on the fitted dose curve; in most records, active means well fitted inhibition curve with a large enough effect; inconclusive means small, poorly fitted or top-dose-only effect; inactive means flat fitted curve, though single readings scatter. The list comes from a sample in which actives are over-represented; it also holds similar structures and randomly drawn compounds. Entries that show only a call come without a potency. Where a SMILES comes first, the peptide text is derived from it. [ ]: non-standard residue; d: D form. The star is where a group is joined. ξ: configuration not given here. Cbz = O=C(OCc1ccccc1)*; ξL = CC(C)CC(N)C(=O)O; ξP = O=C(O)C1CCCN1

Assay: qHTS for Inhibitors of human tyrosyl-DNA phosphodiesterase 1 (TDP1): qHTS in cells in presence of CPT; further: nearly all actives have a fitted effect of over 55% in size
Details: chicken DT40 Tdp1-/-;hTDP1 cells + 20 nM CPT, ATP luminescence, 48 h; series mostly up to 46.2 µM
Procedure, shortened: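 Cell growth measured by CellTiter-Glo luminescence after a minimum 48 h, 37 C compound exposure with 20 nM CPT in Tdp1-knockout DT40 cells stably expressing hTDP1, seeded 400/well; qHTS titration format.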
Potency means the concentration at half of the fitted maximal effect.

SMILES	Potency	activity change, negative = growth inhibition
COC(=O)C1=C(C)NC(=S)NC1c1ccc(OCC(=O)N2CC(C)OC(C)C2)c(OC)c1 (stereo not drawn)	inactive	
CCN(CC)CCCN=Cc1c(O)n(-c2ccc(C)cc2)c(=O)c2ccccc12	inactive	
CCOC(=O)CCNC(=O)N1CCCC(C(=O)c2ccccc2SC)C1 (stereo not drawn)	inactive	
O=c1c(-c2ccc(Cl)cc2)[n+]([O-])c2ccccc2n1OCc1nc2ccccc2[nH]1	inactive	
Cc1ccc(N2CC(C(=O)NCCS(=O)(=O)N3CCN(c4ccccc4)CC3)CC2=O)cc1 (stereo not drawn)	inactive	
COc1ccc(-c2csc(NC(=O)c3ccc(N4C(=O)CCC4=O)cc3)n2)cc1OC	inactive	
CCOC(=O)C1(C)NC(c2ccco2)C2C(=O)N(c3ccccc3)C(=O)C21 (stereo not drawn)	inactive	
COc1ccccc1CNC(=O)C1CCN(S(=O)(=O)c2ccc3c(c2)OCCO3)CC1	inactive	
CC(C)(C)c1nnc(N/N=C/c2ccc(O)cc2)n(N)c1=O	inactive	
CCOC(=O)c1ccc(NC(=O)CNC(=O)c2ccco2)cc1	inactive	
CCN(CC)S(=O)(=O)c1ccc(N2CCCC2)c(NC(=O)c2ccc([N+](=O)[O-])o2)c1	23.1 µM (active)	
Cc1ccc(S(=O)(=O)n2cccc2CO)cc1	inactive	
CCOC(=O)C(C)n1cnc2scc(-c3ccc(C)c(C)c3)c2c1=O (stereo not drawn)	inactive	
CCC(C)CCN1CCN=C1N(C)C (stereo not drawn)	inactive	
O=C(N/N=C\c1cc(Br)c(Br)o1)C1COc2ccccc2O1 (stereo not drawn)	inactive	
Cc1ccc(NC(=S)NCc2ccccc2Cl)c(C)c1	23.1 µM (active)	
CN(CCC1CCOCC1)C(=O)CC1C(=O)NCCN1Cc1cccc(F)c1 (stereo not drawn)	inactive	
CCCCN1C(=O)C(CC(=O)NCc2cccs2)CC(C(=O)N2CCOCC2)=C1C (stereo not drawn)	inactive	
CC(C)CC(NC(=O)C1CCCN1C(=O)[C@@H](C)NC(=O)OCc1ccccc1)C(=O)NCC(N)=O (stereo partly drawn) (Cbz-[dA][ξP][ξL]G-NH2)	inactive	
COc1ccc(-c2noc(CSc3nc4ccc(C)cc4[nH]3)n2)cc1	20.6 µM (active)	
CCOC(=O)Nc1ccc2c(c1)N(C(=O)CCCl)c1ccccc1[S@]2=O	4.61 µM (active)	
COc1ccc(NC(=O)c2sc(N)nc2-c2ccccc2)cc1	inactive	
Nc1ncnc2nnsc12	inactive	
COc1ccccc1C(=O)N[C@@H]1c2ccccc2C2(CCN(C(=O)c3csnn3)CC2)[C@H]1OC		-8.07% [at 9.04 µM] (inactive)
COc1cccc(CNc2nccn(-c3ccc(OC)c(OC)c3)c2=O)c1	inactive	

SMILES	Potency	activity change, negative = growth inhibition
Cc1cc(C)nc(SCc2cn3c(C)cc(C)nc3n2)n1	inactive	
Cc1ccc(CNC(=O)CCN2C(=O)[C@@H]3Cc4ccccc4CN3C2=O)cc1	inactive	
Cc1ccc(N(C(=O)CNC(=O)c2ccco2)C(C(=O)NC2CCCC2)c2ccncc2)cc1 (stereo not drawn)	inactive	
CC(C)n1c(O)c(N=Nc2ccccn2)c2ccccc21	inactive	
CSc1ccc(/C=N/N2CCN(Cc3ccccc3Cl)CC2)cc1	inactive	
O=C(NCc1ccc(F)cc1)C1CCC(CNc2c(N3CCOCC3)c(=O)c2=O)CC1 (stereo not drawn)	inactive	
COc1cc(SC#N)ccc1N=Cc1c(C)[nH]n(-c2ccc(C)cc2)c1=O	2.59 µM (active)	
CC(=O)Nc1ccc(S(=O)(=O)NCCC(=O)N2CCN(c3ccccc3Cl)CC2)cc1	20.6 µM (active)	
CC1CCN(c2ccc3c(c2)S(=O)(=O)c2cc(C(=O)O)ccc2C3=O)CC1	inactive	
COc1ccccc1CNC(=O)Cn1nc(C)c2nn(-c3ccc(Cl)cc3)c(C)c2c1=O	20.6 µM (active)	
CCC(C)(C)NC(=O)CN(C(=O)CCC(=O)Nc1cc(C)ccn1)c1ccc2c(c1)OCCO2	inactive	
Cc1cccc(Cn2cnc3c(N)c(C)c(C)cc32)c1	inactive	
O=C(NC(=S)Nc1cc(C(F)(F)F)ccc1N1CCOCC1)c1ccc(-c2cccc(Cl)c2)o1	inactive	
O=C(NCc1cccc(CNC(=O)Nc2cccc(O)c2)c1)Nc1cccc(O)c1	inactive	
COC(C(=O)NCc1ccccc1C)c1ccccc1 (stereo not drawn)	inactive	
O=C(CN1C(=O)NC2(CCCCCC2)C1=O)NCc1ccc(F)cc1	inactive	
NC(=O)C1=C[C@@H](c2csc3ccccc23)C[C@@H](OCc2ccc(CO)cc2)O1	25.9 µM (active)	
Cc1c(C(=O)NC2CCCCC2)oc2ccccc12	inactive	
C/C(=N\NC(=O)c1ccc(CSc2nc(C)cc(C)n2)cc1)C1CCCCC1	inactive	
COc1cccc(C(=O)NCCS(=O)(=O)NCC2CCCO2)c1 (stereo not drawn)	inactive	
Nc1nc(SCC(=O)Nc2ccc(Cl)c([N+](=O)[O-])c2)n[nH]1	inactive	
COCOCCn1cc(CN2CCS(=O)(=O)N(Cc3ccc(-c4ccc(OC)cc4)cc3)C(CC(C)C)C2=O)nn1 (stereo not drawn)	16.4 µM (active)	
CCc1ccc(CN(C)C(=O)C2CCC(=O)N(Cc3cccc(OC)c3)C2)nc1 (stereo not drawn)	inactive	
O=C(CCNS(=O)(=O)c1ccc(Br)cc1)NCC1CCCO1 (stereo not drawn)	inactive	
O=C(Nc1ccc(C2CC2(Cl)Cl)cc1)c1cccc([N+](=O)[O-])c1 (stereo not drawn)	23.1 µM (active)	

SMILES	Potency	activity change, negative = growth inhibition
Cc1ccc(NC(=O)Cc2nc(COC(=O)C(C)NS(=O)(=O)c3ccc(C)cc3)cs2)cc1 (stereo not drawn)	inactive	
COc1cc(OC)nc(NC(=O)CCl)n1	14.6 µM (active)	
COc1cccc(CNC(C)C(=O)Nc2ccc(S(=O)(=O)N3CCCC3)cc2)c1 (stereo not drawn)	inactive	
NNC(=O)c1oc2nc(-c3ccccc3)cc(-c3ccco3)c2c1N	inactive	
Cc1cccc2[nH]c(CN(C)C(=O)C3CCC(=O)N(CCc4ccccc4)C3)nc12 (stereo not drawn)	inactive	
Cc1ccc(S(=O)(=O)N(C)c2ccc(OCC(=O)OCC(=O)N(CC#N)c3ccccc3)cc2)cc1	inactive	
CCCOc1ccccc1-c1nc(SCCC(=O)O)n[nH]1	inactive	
COCCNc1nc(NCc2ccc(NC(C)=O)cc2)c2sccc2n1	inactive	
COc1ccc(NC(=O)CN(C)C(=O)c2ccc(COc3ccccc3)o2)cc1	inactive	
CCOc1ccc(S(=O)(=O)N2CCC(c3ccccc3)CC2)cc1C(=O)O	inactive	
CC(=O)c1ccc(Cc2ncc(C(F)(F)F)cc2Cl)s1	inactive	
COc1cccc(OC)c1C(=O)Nc1sc2c(c1C(N)=O)CCCC2	inactive	
CC1Cc2ccccc2N1S(=O)(=O)c1c(N)n(C)c(=O)n(C)c1=O (stereo not drawn)	inactive	
COc1ccc(N2CCC(CNC(=S)Nc3c(C)cccc3C)C2)cc1 (stereo not drawn)	23.1 µM (active)	
COc1cccc(N2CC(NS(=O)(=O)c3ccc(Cl)cc3)CC2=O)c1 (stereo not drawn)	inactive	
CCC(O)CNc1nc(-n2nc(C)cc2C)nc2sc3c(c12)CC(C)(C)OC3 (stereo not drawn)	11.6 µM (active)	
O=C1CSC(=S)N1c1ccc(Cl)c(Cl)c1	inactive	
COc1ccc(C(=O)NC(=S)N2CCNC(=O)C2CC(=O)OC(C)C)cc1 (stereo not drawn)	inactive	
O=C(NCc1ccc2c(c1)OCO2)c1c(-c2ccsc2)sc2ccccc12	14.6 µM (active)	
CCOc1ccc2nc(N3CCCC(C(=O)Nc4cc(C)ccc4C)C3)sc2c1 (stereo not drawn)	23.1 µM (active)	
CCN(CC(=O)Nc1ccc(NC(C)=O)cc1)C(=O)C1CC(=O)N(Cc2ccc(C)cc2)C1 (stereo not drawn)	inactive	
Cc1occc1-c1nnc(SCC(=O)NC2CCCCC2)o1	inactive	
O=S(=O)(Cc1ccc(Cl)cc1Cl)c1ccc(Cl)cc1	0.82 µM (active)	
CCCc1c(C(=O)Nc2ccc(F)cc2)cnn1-c1ccccc1	14.6 µM (active)	
CCOc1cc(C2C(C(=O)c3ccco3)=C(O)C(=O)N2Cc2ccccc2)ccc1O (stereo not drawn)	inactive	

SMILES	Potency	activity change, negative = growth inhibition
CCOC(=O)N1CCC(NC(=O)Cn2cc3c(n2)CCCCC3)CC1	inactive	
COc1ccc(NC(=O)N2CCCC(C(=O)Nc3ccccc3OC)C2)cc1 (stereo not drawn)	inactive	
O=c1cc(CCl)nc2scc(-c3ccccc3)n12	14.6 µM (active)	
COc1ccc(C(=O)OCC(=O)Nc2cc(C)on2)cc1F	inactive	
COC(=O)c1sc2ncccc2c1-n1c(C)ccc1C	inactive	
C=CCOC(=O)C1=C[C@@H](c2ccccc2)C[C@@H](OCc2ccc(CO)cc2)O1	inactive	
COc1cc(OC)cc(-c2nc3ccccc3c(=O)n2NC(=O)c2cccnc2Cl)c1	inactive	
COc1cc(OC)cc(C(=O)NCCc2csc3nc(-c4ccccc4F)nn23)c1	inactive	
COc1ccc(S(=O)(=O)N2CCC(C(=O)NCCC(=O)NCc3cccc(OC)c3)CC2)cc1	inactive	
COc1ccc(/C=N/S(=O)(=O)c2ccccc2)cc1OC	inactive	
CCN1/C(=C\c2ccc3ccccc3[n+]2CC)Sc2cc(C)ccc21	0.184 µM (active)	
COCc1nnc(NC(=O)c2ccc3c(c2)OCO3)s1	inactive	
CC(OC(=O)CN1C(=O)COc2ccccc21)C(=O)NCc1ccc(F)cc1 (stereo not drawn)	inactive	
O=C(NC1CCN(C(=S)NCc2ccco2)CC1)c1ccc(F)cc1	inactive	
COc1ccc(C(=O)Nc2ccccc2C(=O)NCc2ccco2)cc1	inactive	
CCCOc1ccc(C2NC(=O)NC(c3ccccc3)=C2C(C)=O)cc1OCC (stereo not drawn)	23.1 µM (active)	
COc1ccc(NC(=O)CN2CCN(S(=O)(=O)c3ccc(F)cc3)CC2)cc1Cl	inactive	
Cc1c(S(=O)(=O)NC(C)c2ccccc2)c(=O)n(C)c(=O)n1C (stereo not drawn)	inactive	
CCCCSCCCNC(=O)C1CCC(CNS(=O)(=O)c2ccc(NC(C)=O)cc2)CC1 (stereo not drawn)	inactive	
O=c1[nH]c2ccccc2n2c(-c3ccccc3)nnc12	20.6 µM (active)	
O=S(=O)(c1cc(Cl)ccc1Cl)N1CCN(Cc2ccco2)CC1	inactive	
COCc1c(C(=O)N/N=C\c2cccnc2)nnn1-c1nonc1N	inactive	
O=S(=O)(/N=C(/Nc1ccccn1)c1ccccc1)c1ccc(Cl)cc1	inactive	
